From the supplement of paper PMC3545927
The list shows a part of the results. The true hit rate is not given.

B1: HC1350 (peptide)
chain: CADSDAESYSAGNASASA
B2: HC2475 (peptide)
chain: CAHTPCSAHLAGNASASA
B3: FS-2626 (peptide)
chain: CAAQKRSVGSAGNASASA
B4: FS-2735 (peptide)
chain: CARPARSGGPAGNASASA
B5: FS-2398 (peptide)
chain: CARPARLVPAAGNASASA
B6: FS-2736 (peptide)
chain: CARPARSVGSAGNASASA
B7: FS-2498 (peptide)
chain: CARPARSVSKAGNASASA
B8: FS-968 (peptide)
chain: CAWNKRKKRQAGNASASA
B9: FS-201 (peptide)
chain: CATHSRKKRQAGNASASA
B10: FS-1538 (peptide)
chain: CAKKHKKKRVAGNASASA
B11: FS-1521 (peptide)
chain: CAEMKRKKRVAGNASASA
B12: HC2531 (peptide)
chain: CASTPCSDHLAGNASASA
B13: FS-2050 (peptide)
chain: CARPARDEGGAGNASASA
B14: FS-813 (peptide)
chain: CAKPARYRRGAGNASASA
B15: FS-861 (peptide)
chain: CARPARYRRGAGNASASA
B16: EK9 (peptide)
chain: CAERGFFYTPAGNASASA
B17: HC2087 (peptide)
chain: CAVVCCSMSFAGNASASA
B18: HC2174 (peptide)
chain: CAEKVTSTWVAGNASASA
B19: FS-1188 (peptide)
chain: CACCRRKRRNAGNASASA
B20: FS-19 (peptide)
chain: CAEGQRKRRNAGNASASA
B21: HC1956 (peptide)
chain: CAGCTTPCSGAGNASASA
B22: HC233 (peptide)
chain: CAGGAARALAAGNASASA
B23: HC1828 (peptide)
chain: CAWTPCSGSWAGNASASA
B24: HC2212 (peptide)
chain: CAEVVTSEWVAGNASASA
B25: HC1884 (peptide)
chain: CATTPCSISWAGNASASA
B26: FS-3081 (peptide)
chain: CARSIRSVAIAGNASASA
B27: FS-2236 (peptide)
chain: CARSDRSVPSAGNASASA
B28: FS-2806 (peptide)
chain: CARSIRSSQNAGNASASA
B29: FS-1971 (peptide)
chain: CARSIRSTGSAGNASASA
B30: HC1096 (peptide)
chain: CAGEVPSTEDAGNASASA
B31: HC2479 (peptide)
chain: CAPTPCSAHLAGNASASA
B32: HC1578 (peptide)
chain: CAFAPTLWARAGNASASA
B33: FS-40 (peptide)
chain: CAKIARPKKRAGNASASA
B34: FS-523 (peptide)
chain: CAAKSRPVRGAGNASASA
B35: HC1419 (peptide)
chain: CAAKSKFGYGAGNASASA
B36: FS-641 (peptide)
chain: CAAKSRPKRRAGNASASA
B37: FS-663 (peptide)
chain: CAHSKRRVRDAGNASASA
B38: HC729 (peptide)
chain: CAADVIPVRRAGNASASA
B39: FS-2873 (peptide)
chain: CAMSKRDVLDAGNASASA
B40: FS-1594 (peptide)
chain: CAHSSRPVRDAGNASASA
B41: FS-2865 (peptide)
chain: CAHSKRKISWAGNASASA
B42: HC436 (peptide)
chain: CAGCTWMNSTAGNASASA
B43: HC1641 (peptide)
chain: CAAAGQLDLSAGNASASA
B44: HC2201 (peptide)
chain: CAEVNTSTWVAGNASASA

Biological target: furin, P09958
Sequence (P09958 whole entry): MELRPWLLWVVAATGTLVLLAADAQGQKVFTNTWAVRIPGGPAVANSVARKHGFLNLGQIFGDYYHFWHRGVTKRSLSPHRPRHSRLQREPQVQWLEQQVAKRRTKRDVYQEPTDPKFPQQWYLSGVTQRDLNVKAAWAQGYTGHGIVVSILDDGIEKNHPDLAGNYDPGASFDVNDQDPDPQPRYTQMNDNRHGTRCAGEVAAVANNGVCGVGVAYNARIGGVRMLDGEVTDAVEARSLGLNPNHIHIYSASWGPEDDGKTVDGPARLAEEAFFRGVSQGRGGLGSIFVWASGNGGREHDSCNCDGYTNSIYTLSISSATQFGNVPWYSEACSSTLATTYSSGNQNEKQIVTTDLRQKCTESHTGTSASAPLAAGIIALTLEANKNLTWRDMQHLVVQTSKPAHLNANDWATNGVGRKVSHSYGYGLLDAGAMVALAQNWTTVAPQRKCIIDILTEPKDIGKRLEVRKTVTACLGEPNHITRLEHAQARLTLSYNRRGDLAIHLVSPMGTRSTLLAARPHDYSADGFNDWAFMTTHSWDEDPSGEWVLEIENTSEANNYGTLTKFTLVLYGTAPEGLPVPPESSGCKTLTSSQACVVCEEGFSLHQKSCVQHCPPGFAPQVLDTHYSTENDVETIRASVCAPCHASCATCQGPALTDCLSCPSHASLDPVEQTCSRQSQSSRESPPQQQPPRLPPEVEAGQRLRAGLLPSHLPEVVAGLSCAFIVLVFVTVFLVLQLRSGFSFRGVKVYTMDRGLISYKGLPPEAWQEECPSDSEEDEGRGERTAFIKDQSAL
Assay: furin cleavage Z-score vs untreated control; higher = more cleavage, active = 3.5 or more, inactive = 1 or less, 8 variable residues between constant flanks
Method in brief: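 Purified furin cleaved 8-mer peptides that were fused to a cDNA oligonucleotide and held on magnetic beads by their N-terminus. Each 0.01 ml reaction used a 1:10 enzyme:substrate ratio in 50 mM HEPES pH 7.5 with CaCl2 and NaCl and ran 7.5, 15 or 30 min. Released DNA was adapter-tagged by PCR and sequenced, and read counts gave abundance. The cleavage Z-score came from log counts against furin-free reactions, lowess-adjusted and scaled by median absolute deviation.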

| Sequence | furin cleavage Z-score (7.5 min) | furin cleavage Z-score (15 min) | furin cleavage Z-score (30 min) |
| --- | --- | --- | --- |
| B1 | -0.915 (inactive) | -2 (inactive) | -1.07 (inactive) |
| B2 | -0.788 (inactive) | -1.31 (inactive) | -0.643 (inactive) |
| B3 | 0.58 (inactive) | 0.683 (inactive) | -0.853 (inactive) |
| B4 | -0.759 (inactive) | -1.01 (inactive) | -0.741 (inactive) |
| B5 | -0.162 (inactive) | -1.02 (inactive) | -0.581 (inactive) |
| B6 | 6.91 (active) | 7.69 (active) | 6.7 (active) |
| B7 | 4.36 (active) | 6.03 (active) | 6.77 (active) |
| B8 | 13.9 (active) | 14.4 (active) | 10.5 (active) |
| B9 | 8.08 (active) | 7.91 (active) | 8.14 (active) |
| B10 | -1.41 (inactive) | -0.885 (inactive) | 0.391 (inactive) |
| B11 | 6.73 (active) | 7.44 (active) | 8.54 (active) |
| B12 | 0.0703 (inactive) | 0.929 (inactive) | -0.421 (inactive) |
| B13 | -0.0204 (inactive) | -1.47 (inactive) | -0.304 (inactive) |
| B14 | 12.3 (active) | 12.4 (active) | 9.69 (active) |
| B15 | 11.5 (active) | 11.1 (active) | 8.69 (active) |
| B16 | -0.00549 (inactive) | -1.03 (inactive) | -0.153 (inactive) |
| B17 | -0.658 (inactive) | 0.464 (inactive) | -0.984 (inactive) |
| B18 | -0.438 (inactive) | 1.1 | -0.0879 (inactive) |
| B19 | 10.9 (active) | 10.1 (active) | 9.12 (active) |
| B20 | 11.4 (active) | 10.7 (active) | 8.22 (active) |
| B21 | -0.873 (inactive) | -0.658 (inactive) | -0.0577 (inactive) |
| B22 | 0.841 (inactive) | -0.114 (inactive) | -0.813 (inactive) |

| Sequence | furin cleavage Z-score (7.5 min) | furin cleavage Z-score (15 min) | furin cleavage Z-score (30 min) |
| --- | --- | --- | --- |
| B23 | -0.899 (inactive) | -0.739 (inactive) | -0.599 (inactive) |
| B24 | 0.969 (inactive) | -0.725 (inactive) | -0.598 (inactive) |
| B25 | 1.02 | 2.64 | 0.615 (inactive) |
| B26 | -0.459 (inactive) | 0.367 (inactive) | 2.74 |
| B27 | -0.464 (inactive) | -1.02 (inactive) | -0.799 (inactive) |
| B28 | 3.82 (active) | 4.88 (active) | 5.06 (active) |
| B29 | 8.51 (active) | 7.83 (active) | 8.71 (active) |
| B30 | -0.773 (inactive) | -0.136 (inactive) | 0.506 (inactive) |
| B31 | -0.112 (inactive) | 0.764 (inactive) | 1.86 |
| B32 | 0.686 (inactive) | -1.55 (inactive) | 0.247 (inactive) |
| B33 | 0.288 (inactive) | -0.123 (inactive) | -0.964 (inactive) |
| B34 | 6.42 (active) | 5.25 (active) | 5.42 (active) |
| B35 | 0.282 (inactive) | 0.423 (inactive) | 0.234 (inactive) |
| B36 | 10.7 (active) | 12 (active) | 8.13 (active) |
| B37 | 13.2 (active) | 12.9 (active) | 9.58 (active) |
| B38 | -0.626 (inactive) | 1.64 | 0.64 (inactive) |
| B39 | -0.828 (inactive) | -0.533 (inactive) | -0.677 (inactive) |
| B40 | 6.49 (active) | 7.91 (active) | 7.38 (active) |
| B41 | 1.39 | 0.543 (inactive) | 1.88 |
| B42 | 0.97 (inactive) | 0.0364 (inactive) | 1.16 |
| B43 | -0.412 (inactive) | 0.71 (inactive) | -1.04 (inactive) |
| B44 | 0.639 (inactive) | 0.541 (inactive) | 1.06 |
